In PubChem BioAssay:
Values without a mark were called inactive. No rule for the calls is given here.

system: Botulinum neurotoxin type F light chain protease (Clostridium botulinum); test: Clostridium botulinum type F light chain protease inhibitors, microsphere substrate cleavage, validation (AID 588459); conditions: multiplex microsphere protease substrate cleavage assay, flow cytometry; at 10 µM; hits give high values

Row | Structure (SMILES) | inhibition [%]
1 | CC(C)(C)c1csc(N/N=C/c2cccnc2)n1 | -3.3
2 | O=C(O)C1Sc2[nH]c(=O)sc2C2c3ccc(O)cc3OC(=O)C12 (stereo not given) | -6.1
3 | CCOC(=O)c1ccc2[nH]c(C)c(CCC(C)=O)c(=O)c2c1 | -0.7
4 | CC(=O)OCC(=O)C1=CCC2C3CCC4=CC(=O)C=CC4(C)C3(F)C(OC(C)=O)CC12C (stereo not given) | 0.8
5 | Cc1occc(=O)c1O | 2.1
6 | O=C(O)CCC(=O)c1ccc(-c2ccccc2)cc1 | -4.5
7 | CC(=O)N[C@@H](CS)C(=O)O | 5.5
8 | COc1cc2c(cc1O)CCN(C(=O)c1ccco1)C2C (stereo not given) | 4.3
9 | O=C(Oc1ccccc1)Oc1ccc2c(c1)oc(=O)c1ccccc12 | -1.6
10 | O=C(Nc1cccc(C(=O)O)c1)/C(=C\c1ccccc1)NC(=O)c1ccccc1 | 1.8
11 | CC(C)(C)C(=O)N1CCCC1C(=O)O (stereo not given) | -1
12 | COc1cc(/C=C(\C#N)C(=O)N2CCc3ccccc32)ccc1O | 0.6
13 | O=C(NCCc1nc2ccccc2[nH]1)c1cccc(Br)c1 | -3.2
14 | O=C1c2ccccc2C(=O)N1/N=C/c1ccc(Oc2ccc([N+](=O)[O-])cn2)cc1 | 0.2
15 | Cc1ccc(-n2cc(CNCCN3CCOC3=O)c(-c3ccc(F)cc3)n2)cc1 | -3.2
16 | CSCCC(NC(C)=O)C(=O)Oc1ccc2c3c(c(=O)oc2c1)CCCC3 (stereo not given) | -3.3
17 | Cc1cc(-c2ccccc2)nnc1NCCN1CCOCC1 | -0.7
18 | O=C(CC1(O)C(=O)Nc2ccccc21)c1ccccc1O (stereo not given) | 0.6
19 | COc1ccc2c(c1)c(=O)oc1cc3occ(C(C)(C)C)c3cc12 | 1.2
20 | COc1ccccc1/C=C/C(=O)OCCN1CCOCC1 | 3

Row | Structure (SMILES) | inhibition [%]
21 | O=C(O)CC(O)C(=O)O (stereo not given) | -3.1
22 | Cc1ccc(C2CC(c3cccs3)=NN2C(=O)c2ccco2)o1 (stereo not given) | -0.5
23 | CC(CCCC(C)(C)O)NC(=O)c1ccc(OC2CCN(C(=O)C3CC3)CC2)cc1 (stereo not given) | 0.1
24 | CC1Cc2ccccc2N1NC(=O)c1ccc(Cl)c(S(N)(=O)=O)c1 (stereo not given) | 1.4
25 | Cc1ccc2c(c1)c(C)cc(=O)n2CCC(=O)O | 0.8
26 | CC(C)CC(=O)N(Cc1ccc(F)cc1)C1CCS(=O)(=O)C1 (stereo not given) | 8.9
27 | COc1cccc2c(O)cc(=O)n(C)c12 | -7.7
28 | CC(=O)c1cc2c(cc1NC(=O)c1ccco1)OCCO2 | -1.7
29 | Cc1coc2c1c(C)cc1oc(=O)c(Cc3ccccc3)c(C)c12 | 1.9
30 | O=C(NNC(=O)c1cccs1)c1ccco1 | 1.9
31 | COc1ccc(N2C(=O)C3C(C2=O)C(C(=O)c2ccccc2)N2CCCC32)cc1 (stereo not given) | 1.6
32 | COc1cc2cc(C)nc(Cc3cccc4ccccc34)c2cc1OC | 5.3
33 | CCCc1cc(=O)[nH]c(=S)[nH]1 | -2.4
34 | CCN(CCCc1ccccc1)CCCc1ccccc1 | 1
35 | COc1cc(/C=C/C(=O)O)cc(S(=O)(=O)NCCCO)c1OC | 1.9
36 | CCOC(=O)C1(Cc2cccc(Cl)c2)CCCN(C2CCN(C(C)=O)CC2)C1 (stereo not given) | 9.1
37 | COc1ccc(C2CNC(=O)C2)cc1OC1CCCC1 (stereo not given) | 7.8
38 | CCOC(=O)C1=C2c3ccc4ccccc4c3CC(C)(C)N2C(=O)C1=O | 2.7
39 | C[C@]12C[C@H](O)[C@H]3[C@@H](CCC4=CC(=O)CC[C@@]43C)[C@@H]1CC[C@@H]2C(=O)CO | 0.1
40 | COc1ccc(C(=O)Nc2cccnc2)cc1C(=O)Nc1cccnc1 | 2.9

biological target: Botulinum neurotoxin type A (Clostridium botulinum) (UniProt P0DPI0); test: BoNT/A light chain protease inhibitors, biochemical, multiplex microsphere flow cytometry, validation set (AID 588460); conditions: at 10 µM, hits give high values
Sequence (P0DPI0 whole entry, looked up): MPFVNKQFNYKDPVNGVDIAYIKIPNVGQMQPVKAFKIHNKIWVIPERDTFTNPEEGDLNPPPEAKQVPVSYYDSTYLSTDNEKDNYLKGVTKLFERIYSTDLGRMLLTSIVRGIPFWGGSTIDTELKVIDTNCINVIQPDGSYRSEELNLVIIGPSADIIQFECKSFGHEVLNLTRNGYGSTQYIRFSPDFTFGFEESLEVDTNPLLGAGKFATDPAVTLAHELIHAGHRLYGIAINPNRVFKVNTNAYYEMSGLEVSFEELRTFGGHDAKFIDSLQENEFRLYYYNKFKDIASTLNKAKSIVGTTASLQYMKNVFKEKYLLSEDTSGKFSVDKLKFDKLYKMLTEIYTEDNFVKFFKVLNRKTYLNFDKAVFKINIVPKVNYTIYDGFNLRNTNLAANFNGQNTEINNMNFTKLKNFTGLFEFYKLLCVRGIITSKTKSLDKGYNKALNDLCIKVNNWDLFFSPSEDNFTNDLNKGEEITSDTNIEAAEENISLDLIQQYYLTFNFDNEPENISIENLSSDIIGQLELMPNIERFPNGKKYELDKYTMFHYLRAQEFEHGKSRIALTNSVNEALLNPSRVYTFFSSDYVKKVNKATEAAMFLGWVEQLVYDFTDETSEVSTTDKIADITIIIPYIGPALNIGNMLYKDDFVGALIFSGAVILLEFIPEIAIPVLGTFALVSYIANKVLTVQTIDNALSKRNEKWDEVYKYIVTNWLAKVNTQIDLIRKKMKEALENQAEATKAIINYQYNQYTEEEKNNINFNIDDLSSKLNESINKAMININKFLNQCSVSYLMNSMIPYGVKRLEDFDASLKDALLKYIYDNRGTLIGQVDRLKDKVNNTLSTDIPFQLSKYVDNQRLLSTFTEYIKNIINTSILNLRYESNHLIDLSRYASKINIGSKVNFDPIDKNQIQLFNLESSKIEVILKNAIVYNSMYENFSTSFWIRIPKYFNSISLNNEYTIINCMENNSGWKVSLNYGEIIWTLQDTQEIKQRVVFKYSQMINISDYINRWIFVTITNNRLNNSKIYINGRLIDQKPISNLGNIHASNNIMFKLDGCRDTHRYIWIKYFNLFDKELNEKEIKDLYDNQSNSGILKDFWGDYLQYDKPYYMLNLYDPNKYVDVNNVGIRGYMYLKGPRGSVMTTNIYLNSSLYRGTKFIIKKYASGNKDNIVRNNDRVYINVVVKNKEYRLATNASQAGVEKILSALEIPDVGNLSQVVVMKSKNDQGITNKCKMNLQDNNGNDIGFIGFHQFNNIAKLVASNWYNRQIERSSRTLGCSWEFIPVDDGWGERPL

Row | Structure (SMILES) | inhibition [%]
41 | CC(C)(C)c1csc(N/N=C/c2cccnc2)n1 | 0.5
42 | O=C(O)C1Sc2[nH]c(=O)sc2C2c3ccc(O)cc3OC(=O)C12 (stereo not given) | -1
43 | CCOC(=O)c1ccc2[nH]c(C)c(CCC(C)=O)c(=O)c2c1 | 0.3
44 | CC(=O)OCC(=O)C1=CCC2C3CCC4=CC(=O)C=CC4(C)C3(F)C(OC(C)=O)CC12C (stereo not given) | -0.6
45 | Cc1occc(=O)c1O | 0.8
46 | O=C(O)CCC(=O)c1ccc(-c2ccccc2)cc1 | -1.1
47 | CC(=O)N[C@@H](CS)C(=O)O | -0.8
48 | COc1cc2c(cc1O)CCN(C(=O)c1ccco1)C2C (stereo not given) | 1
49 | O=C(Oc1ccccc1)Oc1ccc2c(c1)oc(=O)c1ccccc12 | -0.4
50 | O=C(Nc1cccc(C(=O)O)c1)/C(=C\c1ccccc1)NC(=O)c1ccccc1 | 0.3
51 | CC(C)(C)C(=O)N1CCCC1C(=O)O (stereo not given) | -1.2
52 | COc1cc(/C=C(\C#N)C(=O)N2CCc3ccccc32)ccc1O | 1.6
53 | O=C(NCCc1nc2ccccc2[nH]1)c1cccc(Br)c1 | -1.3
54 | O=C1c2ccccc2C(=O)N1/N=C/c1ccc(Oc2ccc([N+](=O)[O-])cn2)cc1 | 0.8
55 | Cc1ccc(-n2cc(CNCCN3CCOC3=O)c(-c3ccc(F)cc3)n2)cc1 | 1.5
56 | CSCCC(NC(C)=O)C(=O)Oc1ccc2c3c(c(=O)oc2c1)CCCC3 (stereo not given) | -1.8
57 | Cc1cc(-c2ccccc2)nnc1NCCN1CCOCC1 | -0.4
58 | O=C(CC1(O)C(=O)Nc2ccccc21)c1ccccc1O (stereo not given) | -0.8
59 | COc1ccc2c(c1)c(=O)oc1cc3occ(C(C)(C)C)c3cc12 | 1.4
60 | COc1ccccc1/C=C/C(=O)OCCN1CCOCC1 | -2.1

Row | Structure (SMILES) | inhibition [%]
61 | O=C(O)CC(O)C(=O)O (stereo not given) | -0.9
62 | Cc1ccc(C2CC(c3cccs3)=NN2C(=O)c2ccco2)o1 (stereo not given) | -0.5
63 | CC(CCCC(C)(C)O)NC(=O)c1ccc(OC2CCN(C(=O)C3CC3)CC2)cc1 (stereo not given) | 0.7
64 | CC1Cc2ccccc2N1NC(=O)c1ccc(Cl)c(S(N)(=O)=O)c1 (stereo not given) | 0.7
65 | Cc1ccc2c(c1)c(C)cc(=O)n2CCC(=O)O | -0.2
66 | CC(C)CC(=O)N(Cc1ccc(F)cc1)C1CCS(=O)(=O)C1 (stereo not given) | 3.7
67 | COc1cccc2c(O)cc(=O)n(C)c12 | -0.5
68 | CC(=O)c1cc2c(cc1NC(=O)c1ccco1)OCCO2 | -1.3
69 | Cc1coc2c1c(C)cc1oc(=O)c(Cc3ccccc3)c(C)c12 | -0.5
70 | O=C(NNC(=O)c1cccs1)c1ccco1 | -2.8
71 | COc1ccc(N2C(=O)C3C(C2=O)C(C(=O)c2ccccc2)N2CCCC32)cc1 (stereo not given) | -0.2
72 | COc1cc2cc(C)nc(Cc3cccc4ccccc34)c2cc1OC | 1.3
73 | CCCc1cc(=O)[nH]c(=S)[nH]1 | 1.4
74 | CCN(CCCc1ccccc1)CCCc1ccccc1 | -0.4
75 | COc1cc(/C=C/C(=O)O)cc(S(=O)(=O)NCCCO)c1OC | 0.7
76 | CCOC(=O)C1(Cc2cccc(Cl)c2)CCCN(C2CCN(C(C)=O)CC2)C1 (stereo not given) | 0.7
77 | COc1ccc(C2CNC(=O)C2)cc1OC1CCCC1 (stereo not given) | -0.3
78 | CCOC(=O)C1=C2c3ccc4ccccc4c3CC(C)(C)N2C(=O)C1=O | 1.7
79 | C[C@]12C[C@H](O)[C@H]3[C@@H](CCC4=CC(=O)CC[C@@]43C)[C@@H]1CC[C@@H]2C(=O)CO | -0.6
80 | COc1ccc(C(=O)Nc2cccnc2)cc1C(=O)Nc1cccnc1 | 1.3
